# E-sel TNF inh: E-selectin induction blockers in HUVEC – imaging, immunofluorescence, high content, primary screen | HUVEC TNFa-induced E-selectin immunofluorescence | inhibition, % at 2 µM | actives 0.71% (n = 120,000);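 active = inhibition above the batch mean plus 3 SD, and confirmed as a hit on visual image review, cut at about 43% in these data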;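 note: 0% = TNF-stimulated DMSO wells and 100% = unstimulated control wells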
# TNFa cytotox: cytotoxicity in TNFa-stimulated HUVEC, primary screen, cytotoxicity control for VCAM1 expression modulator project, imaging, Hoechst nuclei count. HUVEC TNFalpha-stimulated, Hoechst cell count. actives 0.17% (n = 93,000). AID 848, 2007. cell count reduction, % at 2 µM;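 active = cell count reduction exceeding the screen mean by over 5 SD, scaled to untreated wells per plate, cut at about 78% in these data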;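 note: cells counted after 24 h of TNF alpha exposure following the 1 h pretreatment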
# VCAM1 TNFa inh: inhibitors of TNFa-induced VCAM1 expression, primary screen, imaging, HUVEC, TNFa stimulus, immunofluorescence. HUVEC TNFa-induced VCAM-1 immunofluorescence, high-content imaging. inhibition, % at 2 µM. actives 0.48% (n = 95,000);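 active = inhibition above the batch mean plus 3 SD, with images confirmed as a hit by eye, cut at about 37% in these data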;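 note: 0% = TNF-stimulated DMSO wells and 100% = unstimulated control wells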
# NFkB transloc inh: inhibitors of IL-1B driven NFkB p65 nuclear import, primary screen, imaging, HUVEC, IL-1B stimulus, high-content imaging | HUVEC IL-1B NFkB p65 nuclear translocation imaging | inhibition, % at 2 µM | actives 0.43% (n = 94,000);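 active = inhibition above about 30% together with a positive call from visual inspection of the well image, limit read from the data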;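 note: nuclear over cytoplasmic p65 intensity ratio measured by imaging; 0% = IL-1B stimulated DMSO wells and 100% = unstimulated DMSO wells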
# IL1B cytotox: cytotoxicity in IL-1B stimulated HUVEC, primary screen, cytotoxicity control for IL-1B NFkB translocation project, imaging, Hoechst nuclear count, IL-1B stimulus; HUVEC cell count loss; cell count reduction, % at 2 µM; actives 0.41% (n = 94,000); AID 845, 2007;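 active = cell count reduction more than 3 SD above the screen-wide mean, cut at about 70% in these data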;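 note: normalized per plate to untreated control cells as the no-loss baseline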
# IL1B NFkB pot: enhancers of NFkB p65 translocation in HUVEC – imaging, IL-1B stimulus, high-content imaging, primary screen. HUVEC IL-1B NFkB p65 nuclear translocation imaging. activation, % at 2 µM. actives 0.3% (n = 94,000). AID 819, 2007;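 active = activation above 40%, about the mean plus 3 SD, also judged a hit on visual image review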;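 note: percent activation is computed from the nuclear over cytoplasmic p65 intensity ratio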
# Numbers without * were called inactive; ? = inconclusive; nt = not tested or not shown. Shown are actives, neighbours in structure and some others; about 1.8% of the full set was active somewhere.
SMILES,E-sel TNF inh,TNFa cytotox,VCAM1 TNFa inh,NFkB transloc inh,IL1B cytotox,IL1B NFkB pot
COc1ccc(S(=O)(=O)N(C)CC(=O)Nc2ccc(C(F)(F)F)cc2)cc1Cl,-5.8,3.7,-3.4,-8.8,1.1,8.8
Cc1c(C(=O)NCCc2ccccc2)oc2ccc(S(=O)(=O)N3CCC4(CC3)OCCO4)cc12,9.7,-0.3,2.6,9.5,7.5,-9.5
O=C(c1csc2ccccc12)N1CCN(c2ccc(Cl)c(Cl)c2)CC1,28.4,-2.7,-14.2,61.9*,2.5,-61.9
COc1cccc(C(C)NC(=O)c2c(F)cccc2Cl)c1 (centres undefined),61.5*,nt,nt,nt,nt,nt
COc1cccc(N2CCN(c3c4c(nc5ncnn35)CCC4)CC2)c1,-20.0,20.8,3.7,30.2*,36.4,-30.2
CCOC(=O)C1CCN(C(=O)c2cccc(Cl)c2)CC1,17.8,-7.6,6.3,-28.9,-17.7,28.9
CCO/C(=C/c1sc2ccc(OC)cc2[n+]1CCCS(=O)(=O)[O-])CC,-30.3,-21.3,14.1,6.8,14.7,-6.8
COc1ccc(/C=N/NC(=O)COc2ccccc2-c2ccccc2)cc1,-15.4,58.8,1.7,18.5,19.1,-18.5
O=C(O)C1C(C(=O)Nc2ccc(Cl)cc2)C2C=CC1C21CC1 (centres undefined),-7.3,-13.0,-18.7,-10.0,75.5*,10.0
CCOc1ccccc1C(=O)Nc1ccc(-c2nnc(-c3ccc(C)cc3)o2)cc1,72.0*,6.4,-15.1,8.4,-14.6,-8.4
COc1ccc(S(=O)(=O)N2CCCC(C(=O)O)C2)cc1 (centres undefined),4.0,51.2,-6.9,34.3*,33.3,-34.3
CCCN(CC(=O)Nc1ccccc1C)C(=O)CCl,-10.8,nt,nt,nt,nt,nt
O=C(COC(=O)CCc1ccc(S(=O)(=O)N2CCOCC2)cc1)NC1CCCC1,62.9*,nt,nt,nt,nt,nt
CC1CC(C)CN(CCOc2cccc(Cl)c2Cl)C1 (centres undefined),-15.3,nt,nt,nt,nt,nt
CCOC(=O)C1CCCN(C(=O)COC(=O)c2cc(=O)c3ccccc3o2)C1 (centres undefined),63.6*,0.8,-5.0,-2.0,18.6,2.0
O=C(c1sc2ccccc2c1Cl)N(Cc1ccccc1Cl)C1CCS(=O)(=O)C1 (centres undefined),0.2,-8.6,14.6,10.6,9.9,-10.6
COc1ccc(N2CCN(C(=O)CSc3nnc4c(C)cc5c(C)cc(C)cc5n34)CC2)cc1,-37.9,3.2,-1.9,-4.3,-36.1,4.3
CC(c1ccccc1)n1cc(C(=O)NCCN2CCOCC2)nn1 (centres undefined),-13.6,10.8,14.5,-52.7,12.5,52.7*
CCOC(=O)CSc1nc(C)cc(=O)[nH]1,7.8,-9.1,-3.5,1.8,40.2,-1.8
CCOC(=O)c1ccccc1NC(=O)c1ccc(N(C)S(C)(=O)=O)cc1,70.1*,-5.4,-0.6,7.9,15.0,-7.9
CCOC(=O)c1c(NC(=O)CSc2nnc(-c3ccccc3)n2CC)sc(C(C)=O)c1C,99.7*,-40.7,4.0,-43.1,10.7,?
Cc1cc(C)c(CSc2ncnc3nc[nH]c23)c(C)c1,21.1,nt,nt,nt,nt,nt
O=C(Nc1ccccc1)/C(=C1\CCCN1)[N+](=O)[O-],-23.0,nt,nt,nt,nt,nt
CCCNC(=O)Cn1cnc2sc(C(=O)Nc3cc(OC)c(OC)c(OC)c3)c(C)c2c1=O,nt,-15.1,19.9,-11.5,-17.8,11.5
CC(C)c1ccc(NC(=O)N(CCc2nc3ccccc3[nH]2)C2CCCC2)cc1,-6.9,-9.5,-9.5,3.8,12.9,-3.8
SMILES,E-sel TNF inh,TNFa cytotox,VCAM1 TNFa inh,NFkB transloc inh,IL1B cytotox,IL1B NFkB pot
O=C(Nc1ccc(Cl)cc1)Nc1ccc2c(c1)N1CCN=C1S2,-8.1,-21.5,-14.7,16.8,4.4,-16.8
CCS(=O)(=O)N1CCN(c2ccc([N+](=O)[O-])c(N3CCOCC3)c2)CC1,96.9*,nt,nt,nt,nt,nt
Cc1nc(NC(=O)c2ccccc2[N+](=O)[O-])sc1C(=O)N(C)C,13.2,nt,nt,nt,nt,nt
O=C1c2ccccc2-c2nc3ccccc3nc21,-22.1,-23.7,-1.6,-7.0,8.1,7.0
CCN(CC)c1ccc(/C=C/c2nc3ccccc3s2)cc1,13.5,-15.4,1.2,7.1,-24.4,-7.1
CC(C)CCOCC(=O)Nc1cccc(C(=O)O)c1,-2.4,nt,nt,nt,nt,nt
C=CCn1c(N2CCCCCC2)nc2c1c(=O)n(C)c(=O)n2C,-2.0,8.7,-3.5,4.1,-39.7,-4.1
Cc1nn(C(=O)c2ccc3c(c2)OCO3)c(N)c1-c1ccccc1,nt,12.5,7.9,-29.2,21.8,29.2
Cc1c(Nc2cc(Cl)c3nonc3c2[N+](=O)[O-])c(=O)n(-c2ccccc2)n1C,99.9*,nt,nt,nt,nt,nt
CCOC(=O)/C=C(\C)Sc1cc(=O)oc2ccccc12,-2.4,nt,nt,13.1,19.4,-13.1
COc1ccc(-c2[nH]c(-c3ccc(C(=O)O)cc3)nc2-c2ccccc2)cc1,57.4,-7.4,-25.0,64.3*,10.9,-64.3
O=C(Cc1cccs1)N1CCN(c2ccc([N+](=O)[O-])cc2)CC1,-11.2,nt,nt,nt,nt,nt
Cc1noc(C)c1S(=O)(=O)N1CCCCC1,-2.4,-14.1,0.9,8.5,-1.9,-8.5
CNC(=O)CCCc1nc(-c2ccccc2Cl)no1,-11.7,-48.9,-1.7,-65.2,4.4,65.2*
CCOC(=O)c1ccc(-n2c(=S)sc3c(=O)[nH]c(C)nc32)cc1,-15.5,-7.8,87.0*,2.9,-18.6,-2.9
Cn1cc([N+](=O)[O-])c(C(=O)Nc2nc(-c3ccc(Cl)cc3)cs2)n1,97.8*,29.4,30.2,77.3*,-9.6,-77.3
O=C(NCc1ccc2c(c1)OCO2)c1ccc(C2SCC(=O)N2Cc2ccco2)cc1 (centres undefined),-15.3,1.2,-16.5,-16.4,-39.7,16.4
Cc1ccc2nc(-c3ccc(NC(=O)C(C)N4C(=O)c5ccccc5C4=O)cc3)sc2c1 (centres undefined),-19.9,nt,nt,nt,nt,nt
Cc1cc(C(=O)CSc2nn3c(=O)c(C(C)(C)C)nnc3s2)c(C)n1C,-12.8,nt,nt,nt,nt,nt
CCOC(=O)N1CCN(C(=O)COc2cccc3c2CCN(Cc2cccc(C)c2)C3=O)CC1,68.9*,nt,nt,nt,nt,nt
Nc1ccc2c(c1)N1CCN=C1S2,72.8*,-18.6,10.8,-64.7,-41.2,?
CCOc1cc(C(=O)NCc2nnc(SCC(=O)OC)n2C)cc(OCC)c1OCC,71.1*,nt,nt,nt,nt,nt
CCCOC(=O)c1ccc(Cl)c(NC(=O)c2ccc(-c3ccccc3)cc2)c1,99.9*,-13.4,9.8,-11.8,-65.3,11.8
COC(=O)c1ccc(CC(=O)c2c(C)cc(O)cc2O)o1,nt,-9.9,1.5,-4.2,18.2,4.2
Cc1cccc(CS(=O)(=O)c2nnc([C@H](Cc3ccccc3)NC(=O)OC(C)(C)C)o2)c1,11.6,23.3,58.0*,8.4,13.5,-8.4
Cc1nn(-c2ccccc2)c(Cl)c1CN(C(=O)CCl)c1cccc2ccccc12,95.8*,nt,nt,nt,nt,nt
